Results from PubChem BioAssay AID1159580 (chemical genetic matrix, 2015).
Screen size: about 5,500 compounds; about 2,000 (36%) were called active. About 18% were inconclusive and are not listed. No stated cut-off is given here; in the data, active means normalized growth mostly below about 0.91 (no sharp cut-off); inconclusive means no clear call, values can overlap the other calls; inactive means mostly above about 0.92. The list shows a part of the results.

Test: chemical genetic growth profiling, strain panel (AID 1159580);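 further: tested at 20 µM; growth read once vehicle control cultures reached saturation at 30 °C; 1 = growth at the plate median or of vehicle wells; lower values mean less growth of the strain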
Conditions: growth OD

Measured: normalized growth

CCCc1nc2c(C)cc(-c3nc4ccccc4n3C)cc2n1Cc1ccc(-c2ccccc2C(=O)O)cc1
inactive: S. cerevisiae deletion strains, locus YJR043C, strain POL32, hits give low values 0.991 | S. cerevisiae deletion strains, locus YJR066W, strain TOR1, hits give low values 0.952 | S. cerevisiae deletion strains, locus YKL068W, hits give low values 1.01 | S. cerevisiae deletion strains, locus YKL160W, strain elf1, hits give low values 1.03 | S. cerevisiae deletion strains, locus YKL190W, strain CNB1, hits give low values 1 | S. cerevisiae deletion strains, locus YKR001C, strain vps1, hits give low values 1.02 | S. cerevisiae deletion strains, locus YKR026C, strain gcn3, hits give low values 1.02 | S. cerevisiae deletion strains, locus YKR091W, strain srl3, hits give low values 1.01 | S. cerevisiae deletion strains, locus YLL001W, strain dnm1, hits give low values 1.01 | S. cerevisiae deletion strains, locus YLL026W, hits give low values 1 | S. cerevisiae deletion strains, locus YLL041C, strain sdh2, hits give low values 1.01 | S. cerevisiae deletion strains, locus YLR027C, strain aat2, hits give low values 1 | S. cerevisiae deletion strains, locus YLR039C, strain RIC1, hits give low values 0.975 | S. cerevisiae deletion strains, locus YLR058C, strain SHM2, hits give low values 1 | S. cerevisiae deletion strains, locus YLR102C, strain apc9, hits give low values 1 | S. cerevisiae deletion strains, locus YLR113W, strain HOG1, hits give low values 1 | S. cerevisiae deletion strains, locus YLR221C, strain rsa3, hits give low values 0.994 | S. cerevisiae deletion strains, locus YLR258W, strain gsy2, hits give low values 1.01 | S. cerevisiae deletion strains, locus YLR262C, strain YPT6 (second series), hits give low values 0.975 | S. cerevisiae deletion strains, locus YLR262C, strain YPT6, hits give low values 0.998 | S. cerevisiae deletion strains, locus YLR268W, strain sec22, hits give low values 1 | S. cerevisiae deletion strains, locus YLR320W, strain mms22, hits give low values 0.983 | S. cerevisiae deletion strains, locus YLR330W, strain CHS5, hits give low values 1 | S. cerevisiae deletion strains, locus YLR342W, strain FKS1 (second series), hits give low values 1 | S. cerevisiae deletion strains, locus YLR342W, strain FKS1, hits give low values 1 | S. cerevisiae deletion strains, locus YLR357W, strain rsc2, hits give low values 1.03 | S. cerevisiae deletion strains, locus YLR370C, strain arc18, hits give low values 1.01 | S. cerevisiae deletion strains, locus YLR371W, strain rom2, hits give low values 1 | S. cerevisiae deletion strains, locus YLR384C, strain iki3, hits give low values 1.03 | S. cerevisiae deletion strains, locus YLR418C, strain cdc73, hits give low values 1 | S. cerevisiae deletion strains, locus YML016C, strain PPZ1, hits give low values 0.997 | S. cerevisiae deletion strains, locus YML032C, strain rad52, hits give low values 1 | S. cerevisiae deletion strains, locus YML120C, strain ndi1, hits give low values 1 | S. cerevisiae deletion strains, locus YML124C, strain tub3, hits give low values 0.998 | S. cerevisiae deletion strains, locus YMR058W, strain fet3, hits give low values 1.01 | S. cerevisiae deletion strains, locus YMR078C, strain ctf18, hits give low values 1.02 | S. cerevisiae deletion strains, locus YMR125W, strain sto1, hits give low values 0.99 | S. cerevisiae deletion strains, locus YMR129W, hits give low values 1.01 | S. cerevisiae deletion strains, locus YMR205C, strain PFK2, hits give low values 1 | S. cerevisiae deletion strains, locus YMR223W, strain ubp8, hits give low values 1.03 | S. cerevisiae deletion strains, locus YMR231W, strain pep5, hits give low values 1.02 | S. cerevisiae deletion strains, locus YMR263W, strain SAP30, hits give low values 0.994 | S. cerevisiae deletion strains, locus YMR307W, strain GAS1, hits give low values 0.995 | S. cerevisiae deletion strains, locus YNL067W, strain RPL9B, hits give low values 0.992 | S. cerevisiae deletion strains, locus YNL071W, strain lat1, hits give low values 1.01 | S. cerevisiae deletion strains, locus YNL128W, strain TEP1, hits give low values 1.01 | S. cerevisiae deletion strains, locus YNL183C, strain NPR1, hits give low values 0.969 | S. cerevisiae deletion strains, locus YNL209W, strain ssb2, hits give low values 1 | S. cerevisiae deletion strains, locus YNL233W, strain BNI4, hits give low values 0.985 | S. cerevisiae deletion strains, locus YNL248C, strain rpa49, hits give low values 1.02 | S. cerevisiae deletion strains, locus YNL250W, strain rad50, hits give low values 1.03 | S. cerevisiae deletion strains, locus YNL271C, strain bni1, hits give low values 1.02 | S. cerevisiae deletion strains, locus YNL298W, strain CLA4, hits give low values 1.02 | S. cerevisiae deletion strains, locus YNL307C, strain MCK1, hits give low values 1.01 | S. cerevisiae deletion strains, locus YNL322C, strain KRE1 (second series), hits give low values 0.976 | S. cerevisiae deletion strains, locus YNR049C, strain mso1, hits give low values 1.02 | S. cerevisiae deletion strains, locus YNR052C, strain pop2, hits give low values 1.01 | S. cerevisiae deletion strains, locus YOL006C, strain TOP1, hits give low values 0.995 | S. cerevisiae deletion strains, locus YOL012C, strain htz1 0.863 | S. cerevisiae deletion strains, locus YOL147C, strain pex11, hits give low values 1.01 | S. cerevisiae deletion strains, locus YOR001W, strain rrp6, hits give low values 0.99 | S. cerevisiae deletion strains, locus YOR061W, strain CKA2, hits give low values 0.996 | S. cerevisiae deletion strains, locus YOR069W, strain VPS5, hits give low values 1.01 | S. cerevisiae deletion strains, locus YOR070C, strain gyp1, hits give low values 1.01 | S. cerevisiae deletion strains, locus YOR080W, strain dia2, hits give low values 1.01 | S. cerevisiae deletion strains, locus YOR083W, strain WHI5, hits give low values 1.01 | S. cerevisiae deletion strains, locus YOR106W, strain vam3, hits give low values 1.03 | S. cerevisiae deletion strains, locus YOR136W, strain idh2, hits give low values 1.01 | S. cerevisiae deletion strains, locus YOR144C, strain elg1, hits give low values 1.01 | S. cerevisiae deletion strains, locus YOR184W, strain ser1, hits give low values 0.999 | S. cerevisiae deletion strains, locus YOR231W, strain MKK1, hits give low values 0.998 | S. cerevisiae deletion strains, locus YOR265W, strain rbl2, hits give low values 1.01 | S. cerevisiae deletion strains, locus YOR270C, strain vph1, hits give low values 0.954 | S. cerevisiae deletion strains, locus YOR290C, strain snf2, hits give low values 1.01 | S. cerevisiae deletion strains, locus YOR316C, strain cot1, hits give low values 0.999 | S. cerevisiae deletion strains, locus YPL051W, strain arl3, hits give low values 1.01 | S. cerevisiae deletion strains, locus YPL055C, strain LGE1, hits give low values 0.974 | S. cerevisiae deletion strains, locus YPL078C, strain atp4, hits give low values 1.01 | S. cerevisiae deletion strains, locus YPL106C, strain sse1, hits give low values 0.996 | S. cerevisiae deletion strains, locus YPL240C, strain hsp82, hits give low values 1.01 | S. cerevisiae deletion strains, locus YPL256C, strain CLN2, hits give low values 0.969 | S. cerevisiae deletion strains, locus YPR119W, strain clb2, hits give low values 1 | S. cerevisiae deletion strains, locus YPR141C, strain kar3, hits give low values 1.01 | S. cerevisiae deletion strains, locus YPR163C, strain tif3, hits give low values 0.997 | S. cerevisiae deletion strains, locus YPR167C, strain met16, hits give low values 1.01 | S. cerevisiae deletion strains, strain wtn01, hits give low values 1.05 | S. cerevisiae strains, strain wild type, hits give low values 1
active: S. cerevisiae deletion strains, locus YKL085W, strain MDH1 (second series), hits give low values 1.08 [resistant] | S. cerevisiae deletion strains, locus YKL085W, strain MDH1, hits give low values 1.08 [resistant]
